Data: PubChem BioAssay
Unmarked numbers belong to inactive results.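 Rule for the calls: active = at least 20% inhibition of 6-phosphogluconate dehydrogenase activity; inactive = the rest.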

What follows are compounds tested against 6-phosphogluconate dehydrogenase, decarboxylating (Homo sapiens) (UniProt P52209) (assay: inhibition of human phosphogluconate dehydrogenase – biochemical, recombinant enzyme, NADPH absorbance, primary screen (AID 1159550)). Conditions: recombinant 6PGD, NADPH absorbance 341 nm; at 10 µM; hits give high values.
Chain of 6-phosphogluconate dehydrogenase, decarboxylating (Homo sapiens) (P52209 whole entry, looked up): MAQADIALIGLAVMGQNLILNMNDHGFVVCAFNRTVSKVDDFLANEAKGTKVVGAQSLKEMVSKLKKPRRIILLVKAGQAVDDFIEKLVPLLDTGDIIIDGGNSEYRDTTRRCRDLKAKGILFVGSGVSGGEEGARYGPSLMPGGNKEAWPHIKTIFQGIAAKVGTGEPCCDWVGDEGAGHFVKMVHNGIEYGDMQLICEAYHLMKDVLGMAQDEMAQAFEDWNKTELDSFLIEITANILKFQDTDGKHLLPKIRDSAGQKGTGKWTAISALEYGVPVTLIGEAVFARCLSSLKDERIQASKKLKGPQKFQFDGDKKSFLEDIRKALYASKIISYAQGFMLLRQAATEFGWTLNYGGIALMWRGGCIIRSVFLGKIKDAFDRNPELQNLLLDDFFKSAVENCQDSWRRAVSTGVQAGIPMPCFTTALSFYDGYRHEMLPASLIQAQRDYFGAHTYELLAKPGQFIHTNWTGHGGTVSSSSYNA
For CCC1(O)CC(OC2CC(N(C)C)C(O)C(C)O2)c2c(cc3c(c2O)C(=O)c2c(O)ccc(O)c2C3=O)C1C(=O)OC (centres undefined), the inhibition was -0.278%. In the case of CC(=O)[C@H]1CC[C@H]2[C@@H]3CC[C@H]4C[C@@H](O)CC[C@]4(C)[C@H]3CC[C@]12C, the inhibition is reported as -19.3%. With COP(=O)(OC)OC(C)C(C)=O (centres undefined) the inhibition was 13.2%. For CC(C)N(C(=O)CCl)c1ccccc1, the inhibition was -9.5%. COc1c2c(cc3c1OCO3)[C@]13C=C[C@H](OC)C[C@H]1N(C2)C[C@@H]3O gave an inhibition of -2.74%. With COP(=O)(NC(C)=O)SC (centres undefined) the inhibition was -9.95%. For C[C@@H]1OC(O[C@H]2CC[C@]3(C=O)[C@H]4CC[C@]5(C)C(C6=CC(=O)OC6)CC[C@]5(O)[C@@H]4CC[C@]3(O)C2)[C@H](O)[C@H](O)[C@H]1O (some centres undefined), the inhibition was 2.25%. Compound COc1cc2c3cc1Oc1cc(ccc1O)C[C@@H]1c4c(cc(OC)c(O)c4Oc4ccc(cc4)C[C@H]3N(C)CC2)CCN1C has an inhibition of -17.6%. C/C=C(\C)C(=O)OC1CCC2(C)C3CCC4C5(O)CC(O)C6(O)C(CN7CC(C)CCC7C6(C)O)C5(O)CC42OC13O (centres undefined) showed an inhibition of 6.21%. Compound CCc1cccc(CC)c1N(COC)C(=O)CCl has an inhibition of -1.98%. CN1C2C[C@H](OC(=O)[C@H](CO)c3ccccc3)CC1[C@@H](O)C2 (some centres undefined) gave an inhibition of -3.17%. Work on CC(=O)O[C@H]1CC[C@@]2(C)[C@@H](CC[C@@H]3[C@@H]2CC[C@]2(C)C(=O)CC[C@@H]32)C1 yielded an inhibition of 0.969%. In the case of COP(N)(=O)SC (centres undefined), the inhibition is reported as 4.36%. ClC1=C(Cl)C2(Cl)C3C(Cl)C(Cl)CC3C1(Cl)C2(Cl)Cl (centres undefined) was tested, and the inhibition was -19%. CO[C@H]1C[C@H](O[C@H]2CC[C@]3(C=O)[C@H]4CC[C@]5(C)[C@@H](C6=CC(=O)OC6)CC[C@]5(O)[C@@H]4CC[C@]3(O)C2)O[C@H](C)[C@H]1O gave an inhibition of -5.2%. Work on CCCCN(CC)c1c([N+](=O)[O-])cc(C(F)(F)F)cc1[N+](=O)[O-] yielded an inhibition of -9.8%. CCOP(=S)(OCC)SCSCC gave an inhibition of 7.84%. With ClC1=C(Cl)[C@@]2(Cl)[C@@H]3[C@H]4C[C@@H]([C@H]5O[C@@H]45)[C@H]3[C@@]1(Cl)C2(Cl)Cl the inhibition was -14%. With C[C@]12CC[C@H](O)C[C@H]1CC[C@@H]1[C@@H]2[C@H](O)C[C@]2(C)[C@@H](C3=CC(=O)OC3)CC[C@]12O the inhibition was 11.1%. For CN[C@H]1C[C@@H](N)[C@H](O)[C@@H](O[C@@H]2O[C@H](CO)[C@H](O)[C@@H]3OC4(O[C@H]23)O[C@H]([C@@H](N)CO)[C@H](O)[C@@H](O)[C@H]4O)[C@@H]1O (some centres undefined), the inhibition was 14.7%. With CCOCN(C(=O)CCl)c1c(C)cccc1CC the inhibition was 4.9%. In the case of ClC1=C(Cl)[C@]2(Cl)[C@H]3[C@H]([C@@H]4C=C[C@H]3C4)[C@@]1(Cl)C2(Cl)Cl, the inhibition is reported as 6.64%. With CC(C)OC(=O)Nc1cccc(Cl)c1 the inhibition was -6.1%. CO[C@H]1[C@H](O)[C@H](O[C@H]2CC[C@]3(C)C4CC[C@]5(C)[C@@H](C6=CC(=O)OC6)CC[C@]5(O)C4CC[C@@H]3C2)O[C@@H](C)[C@@H]1O (some centres undefined) was tested, and the inhibition was 11.3%. CN1[C@@H]2C[C@@H]3C[C@H]1[C@H](O)[C@H]2O3 was tested, and the inhibition was -5.75%. With COc1cc2c(cc1OC)C(=O)c1ccc(OC)c(OC)c1OCC(=O)C2 the inhibition was -4.44%. CCOP(=S)(OCC)SCCSCC was tested, and the inhibition was 3.96%. CC1CC(O)C2(O)C13CC(=O)OCC2(C)C(C)(O)C(=O)C3 (centres undefined) showed an inhibition of 17.6%. COP(=O)(OC)OC(Br)C(Cl)(Cl)Br (centres undefined) gave an inhibition of -10.9%. In the case of CCC(=O)Nc1ccc(Cl)c(Cl)c1, the inhibition is reported as -20.3%. For CC[C@H](C)C(=O)O[C@@H]1C[C@@]2(C)[C@H](c3ccoc3)OC(=O)C[C@]23OC2(C)O[C@@]34[C@H](OC(=O)C(C)C)C3(O)[C@@H](OC(=O)[C@@]5(C)O[C@@H]5C)C5(C)C[C@]3(O)[C@](C)([C@H]5CC(=O)OC)[C@@]14O2 (some centres undefined), the inhibition was 3.98%. CC(C)=CCC[C@]1(C)C=Cc2c(O)c3c(c(CC=C(C)C)c2O1)O[C@]12C(=C[C@@H]4C[C@H]1C(C)(C)O[C@@]2(C/C=C(/C)C(N)=O)C4=O)C3=O showed an inhibition of -5.75%. CC(=O)OC1CC2(C)C(c3ccoc3)CC3OC32C2(C)C(=O)C(O)=C3C(C)(C)C(=O)C=CC3(C)C12 (centres undefined) was tested, and the inhibition was 9.52%. For C[C@]12CCC(=O)C=C1CCc1ccc(O)cc12, the inhibition was -3.52%. Work on C=C(C)C(=O)/C(=C/C(=O)O)OC yielded an inhibition of 12.8%. C[C@]12CCC3C(CC[C@H]4C[C@@H](Cl)CC[C@]34C)C1CCC2=O (some centres undefined) showed an inhibition of -16.8%. Compound Cc1c(O)c(C(=O)CC(C)C)c2oc3c(C(=O)CC(C)C)c(O)c(C)c(O)c3c2c1O has an inhibition of 0.288%. With CC(=O)O[C@@H]1[C@H]2CC[C@H]3[C@@](C)(O)[C@@H]4C[C@H](O)C(C)(C)[C@@]4(O)[C@H](O)C[C@@]13C[C@@]2(C)O the inhibition was 8.37%. For OC1C[C@H]2CCC[C@@H](C1)N2Cc1ccccc1 (some centres undefined), the inhibition was 1.32%.
